These results are taken from PubChem BioAssay (NCI).

A short description of assay [1]: NCI Yeast Anticancer Drug Screen. Data for the rad50 strain (AID 155).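 Also: 0% = growth of vehicle-only cultures of the same strain.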 As to conditions: S. cerevisiae rad50 strain growth inhibition, hits give high values. The procedure, abridged: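 Compounds were tested on a yeast strain with an engineered DNA damage repair alteration; the reported value is growth inhibition normalised to vehicle treatment.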
Assay [2] can be described thus: NCI Yeast Anticancer Drug Screen. Data for the mec2-1 strain (AID 157). As to conditions: S. cerevisiae mec2-1 strain, hits give high values. The procedure, abridged:
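Vehicle-treated cultures served as reference for growth inhibition of compound-exposed mec2-1 yeast.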

Assay [3] in a line: NCI Yeast Anticancer Drug Screen. Data for the sgs1 mgt1 strain (AID 161).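 Also: 0% = growth of cultures given vehicle only.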 The settings on record: S. cerevisiae sgs1 mgt1 strain, hits give high values. The method in brief: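 Read-out: growth inhibition vs vehicle controls. Cells: mutant yeast strain deficient in DNA damage repair.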
Assay [4] in a line: NCI Yeast Anticancer Drug Screen. Data for the cln2 rad14 strain (AID 165).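 Also: 0% = growth equal to vehicle treated cultures.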 As to conditions: S. cerevisiae cln2 rad14 strain, hits give high values. The procedure, abridged: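 Each compound was tested on cln2 rad14 yeast. Inhibition of growth was calculated against vehicle-exposed controls.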
A short description of assay [5]: NCI Yeast Anticancer Drug Screen. Data for the bub3 strain (AID 167). As to conditions: S. cerevisiae bub3 mutant strain, hits give high values. The procedure, abridged:
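Growth of a checkpoint-deficient yeast mutant is measured after compound exposure. Values represent inhibition relative to vehicle.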

Assay [6] can be described thus: NCI Yeast Anticancer Drug Screen. Data for the mlh1 rad18 strain (AID 175). As to conditions: S. cerevisiae mlh1 rad18 strain growth inhibition, hits give high values. The procedure, abridged: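 Vehicle-treated cultures served as the reference for growth inhibition in a yeast strain carrying DNA damage repair alterations exposed to each compound.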
Setting [7] is: at 5.0 µM (retest, dose inferred, filed as 0.5).
Where [8] appears, read: at 50.0 µM (retest, dose inferred, filed as 5.0).

Each structure is given as a SMILES string. The panel holds about 79,000 compounds, 15% with a hit somewhere; the sample as a whole holds those more often. Unmarked numbers belong to inactive results. The source made the active and inactive calls. Rule as the data show it: active = growth inhibition above about 70%; inactive = the rest. Where a SMILES comes first, the peptide text is derived from it. The star is where a group is joined. Trt = c1ccc(C(c2ccccc2)(c2ccccc2)*)cc1; Cbz = O=C(OCc1ccccc1)*

Consider `COc1ccc([C@H]2c3cc4c(cc3OC(O)(CO)[C@H]2C(=O)O)OCO4)c(OC)c1` (stereo not given in full) (tested in a mixture with another compound), for which the growth inhibition in assay [1] (setting [7]) is 9%; in assay [1] (setting [8]), 63%; in assay [1] (at 50.0 µM) it was 57%; in assay [2] (setting [7]), 15%; in assay [2] (setting [8]), 48%; in assay [2] (at 50.0 µM) it was 48.4%. For the same molecule, the growth inhibition is 0% in assay [3] (setting [7]); 44% in assay [3] (setting [8]); 44.1% in assay [3] (at 50.0 µM); 0% in assay [4] (setting [7]); 35% in assay [4] (setting [8]); 28% in assay [4] (at 50.0 µM). Besides, the growth inhibition was -5% in assay [5] (setting [7]); 76% (active) in assay [5] (setting [8]); 54.5% in assay [5] (at 50.0 µM); 6% in assay [6] (setting [7]); 86% (active) in assay [6] (setting [8]); 80.5% (active) in assay [6] (at 50.0 µM).
Turning to `COC(=O)c1[nH]c(=O)c(C#N)c(C(=O)OC)c1C(=O)c1ccc(Cl)c(Cl)c1`, the growth inhibition in assay [1] (setting [7]) was -19%; in assay [1] (setting [8]) it was 90% (active); in assay [1] (at 50.0 µM), 97% (active); in assay [2] (setting [7]), -18%; in assay [2] (setting [8]), 55%; in assay [2] (at 50.0 µM), 73% (active). The growth inhibition in assay [3] (setting [7]) is 23%; in assay [3] (setting [8]), 72% (active); in assay [3] (at 50.0 µM), 95.4% (active); in assay [4] (setting [7]), 3%; in assay [4] (setting [8]) it was 61%; in assay [4] (at 50.0 µM), 46.1%. In addition, the growth inhibition was -22% in assay [5] (setting [7]); 90% (active) in assay [5] (setting [8]); 79.5% (active) in assay [5] (at 50.0 µM); -12% in assay [6] (setting [7]); 90% (active) in assay [6] (setting [8]); 93.9% (active) in assay [6] (at 50.0 µM).
For `O=S(=O)(c1ccc(OCC(O)COc2ccc(S(=O)(=O)c3ccc(OCC4CO4)cc3)cc2)cc1)c1ccc(OCC2CO2)cc1` (stereo not given), the growth inhibition in assay [1] (setting [7]) is -5%; in assay [1] (setting [8]), -9%; in assay [1] (at 50.0 µM) it was 21.6%; in assay [2] (setting [7]) it was 4%; in assay [2] (setting [8]), 11%; in assay [2] (at 50.0 µM), 37.2%. Besides, the growth inhibition in assay [3] (setting [7]) is 0%; in assay [3] (setting [8]), 19%; in assay [3] (at 50.0 µM) it was 63.1%; in assay [4] (setting [7]) it was 3%; in assay [4] (setting [8]) it was 25%; in assay [4] (at 50.0 µM) it was 2.95%. Further, the growth inhibition in assay [5] (setting [7]) was -4%; in assay [5] (setting [8]), -2%; in assay [5] (at 50.0 µM), -20.5%; in assay [6] (setting [7]), 8%; in assay [6] (setting [8]), 29%; in assay [6] (at 50.0 µM) it was 78.1% (active).
`COc1ccc2nc3cc([N+](=O)[O-])ccc3c(NNc3ccc([N+](=O)[O-])cc3)c2c1`: the growth inhibition in assay [1] (setting [7]) was 2%; in assay [1] (setting [8]), 2%; in assay [1] (at 50.0 µM), 58%; in assay [2] (setting [7]), 2%; in assay [2] (setting [8]) it was -4%; in assay [2] (at 50.0 µM), 36.9%. Moreover, the growth inhibition is 3% in assay [3] (setting [7]); -4% in assay [3] (setting [8]); 65% in assay [3] (at 50.0 µM); -5% in assay [4] (setting [7]); -15% in assay [4] (setting [8]); 30.9% in assay [4] (at 50.0 µM). The growth inhibition in assay [5] (setting [7]) was 2%; in assay [5] (setting [8]) it was -5%; in assay [5] (at 50.0 µM) it was 55.2%; in assay [6] (setting [7]), 5%; in assay [6] (setting [8]), 0%; in assay [6] (at 50.0 µM), 66.2%.
Turning to `O=[N+]([O-])c1ccc(C2=CSc3ccccc3N2)cc1`, the growth inhibition is -17% in assay [1] (setting [7]); 6% in assay [1] (setting [8]); 49.7% in assay [1] (at 50.0 µM); -30% in assay [2] (setting [7]); -5% in assay [2] (setting [8]); 59.4% in assay [2] (at 50.0 µM). Also, the growth inhibition is -11% in assay [3] (setting [7]); -7% in assay [3] (setting [8]); 58% in assay [3] (at 50.0 µM); 11% in assay [4] (setting [7]); 25% in assay [4] (setting [8]); 22.9% in assay [4] (at 50.0 µM). Also, the growth inhibition was -16% in assay [5] (setting [7]); 19% in assay [5] (setting [8]); 73.4% (active) in assay [5] (at 50.0 µM); -43% in assay [6] (setting [7]); 31% in assay [6] (setting [8]); 58.2% in assay [6] (at 50.0 µM).
On to `CC(C)(CCBr)[N+](=O)[O-]`, for which the growth inhibition in assay [1] (setting [7]) was -151%; in assay [1] (setting [8]) it was -161%; in assay [1] (at 50.0 µM) it was 0.55%; in assay [2] (setting [7]), -47%; in assay [2] (setting [8]), -54%; in assay [2] (at 50.0 µM) it was 16%. The growth inhibition in assay [3] (setting [7]) was -61%; in assay [3] (setting [8]), -62%; in assay [3] (at 50.0 µM) it was 8.35%; in assay [4] (setting [7]) it was -52%; in assay [4] (setting [8]), -68%; in assay [4] (at 50.0 µM), 43.9%. Besides, the growth inhibition is -75% in assay [5] (setting [7]); -84% in assay [5] (setting [8]); 5.85% in assay [5] (at 50.0 µM); -225% in assay [6] (setting [7]); -127% in assay [6] (setting [8]); 0.35% in assay [6] (at 50.0 µM).
For `C/C(=N\NC(=S)N1CCN(Cc2ccccc2)CC1)c1ccccn1`, the growth inhibition in assay [1] (setting [7]) is 23%; in assay [1] (setting [8]), 76% (active); in assay [1] (at 50.0 µM) it was 90.3% (active); in assay [2] (setting [7]), 23%; in assay [2] (setting [8]), 85% (active); in assay [2] (at 50.0 µM) it was 88.8% (active). In addition, the growth inhibition in assay [3] (setting [7]) was 12%; in assay [3] (setting [8]), 80% (active); in assay [3] (at 50.0 µM), 31.2%; in assay [4] (setting [7]), 8%; in assay [4] (setting [8]), 73% (active); in assay [4] (at 50.0 µM), -14.7%. In addition, the growth inhibition was 31% in assay [5] (setting [7]); 96% (active) in assay [5] (setting [8]); 11.7% in assay [5] (at 50.0 µM); 15% in assay [6] (setting [7]); 74% (active) in assay [6] (setting [8]); 81.6% (active) in assay [6] (at 50.0 µM).
`CCCCCCCCCCCCCCCC[N+](C)(CCO)Cc1cnc[nH]1` (stereo not given): the growth inhibition in assay [1] (setting [7]) is 97% (active); in assay [1] (setting [8]), 98% (active); in assay [1] (at 50.0 µM) it was 90.2% (active); in assay [2] (setting [7]) it was 97% (active); in assay [2] (setting [8]) it was 99% (active); in assay [2] (at 50.0 µM), 87.4% (active). Also, the growth inhibition in assay [3] (setting [7]) is 98% (active); in assay [3] (setting [8]), 99% (active); in assay [3] (at 50.0 µM), 90.8% (active); in assay [4] (setting [7]) it was 98% (active); in assay [4] (setting [8]) it was 99% (active); in assay [4] (at 50.0 µM), 86.8% (active). In addition, the growth inhibition in assay [5] (setting [7]) was 99% (active); in assay [5] (setting [8]) it was 99% (active); in assay [5] (at 50.0 µM), 88% (active); in assay [6] (setting [7]) it was 94% (active); in assay [6] (setting [8]), 98% (active); in assay [6] (at 50.0 µM), 88.6% (active).
As to `CCOC(=O)c1[nH]n(-c2ccccc2)c(=O)c1/C=N/C(=S)Nc1ccccc1OC`, the growth inhibition in assay [1] (setting [7]) was -7%; in assay [1] (setting [8]), -3%; in assay [1] (at 50.0 µM) it was 0.4%; in assay [2] (setting [7]), -14%; in assay [2] (setting [8]), -11%; in assay [2] (at 50.0 µM), -31.6%. For the same molecule, the growth inhibition in assay [3] (setting [7]) is -5%; in assay [3] (setting [8]), -3%; in assay [3] (at 50.0 µM), -18.1%; in assay [4] (setting [7]), -23%; in assay [4] (setting [8]) it was -12%; in assay [4] (at 50.0 µM), 44.6%. In addition, the growth inhibition is 0% in assay [5] (setting [7]); -9% in assay [5] (setting [8]); 10.1% in assay [5] (at 50.0 µM); -2% in assay [6] (setting [7]); 1% in assay [6] (setting [8]); -16.2% in assay [6] (at 50.0 µM).
Turning to `COC(=O)C(CSC(c1ccccc1)(c1ccccc1)c1ccccc1)NC(=O)C(CC(N)=O)NC(=O)OCc1ccccc1` (stereo not drawn) (Cbz-Asn-Cys(Trt)-OMe; configuration not given here), the growth inhibition in assay [1] (setting [7]) was 32%; in assay [1] (setting [8]), 84% (active); in assay [1] (at 50.0 µM) it was 73.5% (active); in assay [2] (setting [7]) it was 13%; in assay [2] (setting [8]), 89% (active); in assay [2] (at 50.0 µM), 68.2%. In addition, the growth inhibition is 17% in assay [3] (setting [7]); 94% (active) in assay [3] (setting [8]); 72.5% (active) in assay [3] (at 50.0 µM); 27% in assay [4] (setting [7]); 94% (active) in assay [4] (setting [8]); 72% (active) in assay [4] (at 50.0 µM). In addition, the growth inhibition in assay [5] (setting [7]) is 15%; in assay [5] (setting [8]), 94% (active); in assay [5] (at 50.0 µM), 68.8%; in assay [6] (setting [7]), 27%; in assay [6] (setting [8]) it was 88% (active); in assay [6] (at 50.0 µM), 68.9%.
